# In PubChem BioAssay (NCATS):
# Inconclusive results are not listed. The source made the active and inactive calls. Calls come from the whole dose curve; as a rule, active = well fitted cell-killing curve with a large enough effect; inconclusive = small, poorly fitted or top-dose-only effect, or effect the other way; inactive = flat fitted curve, though single readings scatter.
# Test: qHTS of pediatric cancer cell lines to identify multiple opportunities for drug repurposing: Confirmatory screen for Rh18 cells (AID 1347125); note: nearly all actives have a fitted effect of over 55% in size
# Conditions: Rh18 rhabdomyosarcoma cells, viability; series mostly up to 45.9 µM
# From the text: Drug repurposing or repositioning has been offered as a strategy for drug development in oncology programs. This approach has special potential for childhood cancers and other rare or orphan diseases, where the expected return on new drug development has been a disincentive to pharmaceuticals.
# In this project we exploit the poly-pharmacology of drugs to discover new indications via phenotypic screening of a panel of 19 well-characterized cell lines derived from solid tumors seen in children and adolescents. The goal is to identify approved drugs with previously unrecognized anticancer properties that has the potential to reveal new mechanisms and biological processes involved in carcinogenesis or drug resistance. We employed a titration-based paradigm (quantitative high-throughput screening or qHTS), where all compounds were tested at multiple concentrations for their effect on cell viability. Concentration-response curves (CRCs) were derived directly from the primary screen, and both potency and efficacy values were used to identify compounds with robust bioactivity profiles. We screened the NIH Chemical Genomics Center (NCGC) Pharmaceutical Collection (NPC) and Mechanism Interrogation Plate (MIPE) small molecule collections of approved and investigational compounds against these cell lines; and measured metabolically active cells after 48 hours of compound treatment as a proxy for cell viability.
# Assay Submitter: Nathalia J. Martinez, National Center for Advancing Translational Sciences, National Institutes of Health, Rockville, MD, USA; email: natalia.martinez@nih.gov
# [1] Shen, M et al. Quantitative high-throughput phenotypic screening of pediatric cancer cell lines identifies multiple opportunities for drug repurposing. Oncotarget 2017 Dec 19;9(4):4758-4772. PMID 29435139.
# The cells were obtained from University of North Carolina (UNC), Pediatric Preclinical Testing Program (PPT), and Coriell Institute (CI).
# qHTS cell viability assay:
# Cells were assayed in growth media at a density of 500-1,000 cells/well. Five microliters of cells were dispensed into 1,536-well, white, solid-bottom, TC-treated plates (Greiner Bio One) using a multidrop dispenser and incubated at 37 degrees C, 5% CO2, under a humidified atmosphere for 5 hours. Twenty-three nanoliters of compounds and controls (neutral control DMSO or positive control bortezomib at final concentration of 2.3 µM) were subsequently transferred by Kalypsys pintool. For primary screens, the MIPE collection was tested at 11-point dilutions (final concentrations range from 0.78 nM to 46 µM) and the NPC collection at 8-point dilutions (final concentrations range from 0.59 nM to 46 µM). Compounds tested in follow-up screens were assayed at 11-point dilutions. Cells were incubated for 48 hours, followed by addition of 3 µL of CellTiter-Glo (Promega). After a 15 min incubation at room temperature, samples were analyzed for luminescence intensity using a ViewLux High-throughput CCD imager equipped with clear filters.
# Potency is the fitted concentration of half-maximal effect.
row,Compound,Potency
1,CC=C1NC(=O)[C@H]2CSSCCC=C[C@H](CC(=O)N[C@H](C(C)C)C(=O)N2)OC(=O)[C@H](C(C)C)NC1=O,inactive
2,COC(=O)Nc1nc2ccc(C(=O)c3ccc(F)cc3)cc2[nH]1,inactive
3,Cc1ccc2nc(NC(=O)CSc3nc4c(c(=O)n3-c3ccccc3)SCC4)sc2c1,inactive
4,CNC(=O)c1ccc(N2C(=S)N(c3cnc(C#N)c(C(F)(F)F)c3)C(=O)C23CCC3)cc1F,inactive
5,NC(=O)c1cccc2cn(-c3ccc([C@@H]4CCCNC4)cc3)nc12,inactive
6,COc1cc2c(Oc3ccc(NC(=O)C4(C(=O)Nc5ccc(F)cc5)CC4)cc3F)ccnc2cc1OCCCN1CCOCC1,7.37 µM (active)
7,CC(C)c1cc(C(=O)N2Cc3ccc(CN4CCN(C)CC4)cc3C2)c(O)cc1O,0.657 µM (active)
8,CC(C)(C)NC(=O)[C@H]1CN(Cc2cccnc2)CCN1C[C@@H](O)C[C@@H](Cc1ccccc1)C(=O)N[C@H]1c2ccccc2C[C@H]1O,inactive
9,CNC(=O)CN1CCC(Oc2cc3c(Nc4cccc(Cl)c4F)ncnc3cc2OC)CC1,5.85 µM (active)
10,CC(C)(C)OC(=O)Nc1ccc(-c2cc(C(=O)NCCCCCCC(=O)NO)no2)cc1,4.65 µM (active)
11,COC(=O)[C@]12CCC(C)(C)C[C@@H]1[C@@H]1C(=O)C=C3[C@@]4(C)C=C(C#N)C(=O)C(C)(C)[C@@H]4CC[C@@]3(C)[C@]1(C)CC2,5.22 µM (active)
12,C[C@@]12O[C@@H](C[C@]1(O)CO)n1c3ccccc3c3c4c(c5c6ccccc6n2c5c31)CNC4=O,3.69 µM (active)
13,O=C(C=Cc1cccnc1)NCCCCC1CCN(C(=O)c2ccccc2)CC1,inactive
14,COC(=O)c1ccc2c(C(=Nc3ccc(N(C)C(=O)CN4CCN(C)CC4)cc3)c3ccccc3)c(O)[nH]c2c1,26.1 µM (active)
15,O=C(Nc1cc(C(F)(F)F)cc(C(F)(F)F)c1)c1cc(Cl)ccc1O,3.69 µM (active)
16,CN(c1ncccc1CNc1nc(Nc2ccc3c(c2)CC(=O)N3)ncc1C(F)(F)F)S(C)(=O)=O,inactive
17,CC1(C)OC2=C(C(=O)c3ccccc3C2=O)[C@H](NCc2ccccc2)[C@H]1O,7.37 µM (active)
18,CCC1=C[C@@H]2CN(C1)Cc1c([nH]c3ccccc13)[C@@](C(=O)OC)(c1cc3c(cc1OC)N(C)[C@@H]1[C@@](O)(C(=O)OC)[C@H](OC(C)=O)[C@]4(CC)C=CCN5CC[C@]31[C@@H]54)C2,inactive
19,CC1(C)CCC(c2ccc(Cl)cc2)=C(CN2CCN(c3ccc(C(=O)NS(=O)(=O)c4ccc(N[C@H](CCN5CCOCC5)CSc5ccccc5)c(S(=O)(=O)C(F)(F)F)c4)cc3)CC2)C1,inactive
20,CC[C@@]1(O)C(=O)OCc2c1cc1n(c2=O)Cc2cc3cc(O)ccc3nc2-1,0.657 µM (active)

row,Compound,Potency
1,NC(=O)Nc1cc(-c2cccc(F)c2)sc1C(=O)N[C@H]1CCCNC1,6.57 µM (active)
2,CC(=O)OCC(=O)[C@@]1(O)[C@H](C)C[C@H]2[C@@H]3C=C(C)C4=Cc5c(cnn5-c5ccccc5)C[C@]4(C)[C@@H]3[C@@H](O)C[C@@]21C,16.5 µM (active)
3,COCCn1c2c([n+](Cc3cnccn3)c1C)C(=O)c1ccccc1C2=O,0.0147 µM (active)
4,O=C(Nc1cn[nH]c1-c1nc2ccc(CN3CCOCC3)cc2[nH]1)NC1CC1,inactive
5,CC(=O)Nc1nc(C)c(-c2ccc(Cl)c(S(=O)(=O)NCCO)c2)s1,11.7 µM (active)
6,Nc1ncnc2c1c(-c1cnc3[nH]ccc3c1)nn2C1CCCC1,2.93 µM (active)
7,CNC(=O)c1c(F)cccc1Nc1nc(Nc2cc3c(cc2OC)CCN3C(=O)CN(C)C)nc2[nH]ccc12,14.7 µM (active)
8,CCn1nnc2c(N3CCOCC3)nc(-c3ccc(NC(=O)Nc4ccc(C(=O)N5CCN(C)CC5)cc4)cc3)nc21,1.04 µM (active)
9,CCOc1cc2ncc(C#N)c(Nc3ccc(F)c(Cl)c3)c2cc1NC(=O)C=CCN(C)C,inactive
10,COc1ccc(-c2cc3c(C)nc(N)nc3n(C3CCC(OCCO)CC3)c2=O)cn1 (stereo not given),inactive
11,Cc1nc2ccc(CN(C)c3ccc(C(=O)N[C@@H](CCC(=O)O)C(=O)O)s3)cc2c(=O)[nH]1,inactive
12,C=CC(=O)Nc1cccc(Oc2nc(Nc3ccc(N4CCN(C)CC4)cc3OC)ncc2Cl)c1,20.8 µM (active)
13,CC(C)[C@H](C(=O)Nc1ccc(C(=O)NO)cc1)c1ccccc1,0.827 µM (active)
14,Cn1c2ccccc2c2c3c(c4c5ccccc5n(CCC#N)c4c21)CNC3=O,inactive
15,COc1cccc2nc(-c3cccs3)nc(NN3C(=O)C=C(C)C3=O)c12,20.8 µM (active)
16,CC[C@@H]1C(=O)N(C)c2cnc(Nc3ccc(C(=O)NC4CCC(N5CCN(CC6CC6)CC5)CC4)cc3OC)nc2N1C(C)C (stereo not given in full),inactive
17,CCn1cc(-c2ccnc3[nH]c(-c4cccc(CN(C)C)c4)cc23)c(-c2ccc(NC(=O)N(C)C)cc2)n1,16.5 µM (active)
18,CC[C@@H]1C(=O)N(C)c2cnc(Nc3ccc(C(=O)NC4CCN(C)CC4)cc3OC)nc2N1C1CCCC1,18.5 µM (active)
19,CC=CC1=C(C(=O)O)N2C(=O)[C@H](NC(=O)[C@H](N)c3ccc(O)cc3)[C@@H]2SC1,inactive
20,CNC(=O)c1ccccc1Nc1nc(Nc2ccc(N3CCOCC3)cc2OC)ncc1Cl,4.14 µM (active)
